Reference: PubChem BioAssay (NCI)
The panel holds about 83,000 compounds, 20% with a hit somewhere; the sample as a whole holds those more often.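 Single-concentration screen, 48 h exposure, 96-well plates. Endpoint: percent growth. Below 10 = active.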 Activity calls are given as the source filed them.

Tested on: MDA-MB-468 breast
Assay: NCI-60 one-dose screen, 48 h (100 = growth as untreated, 0 = no growth, -100 = all killed)
Details: 10 µM unless noted

Row | SMILES | growth
1 | C/C(=N\NC(N)=S)c1nnn(-c2ccc([N+](=O)[O-])cc2)c1C | 89.3% (inactive)
2 | COc1cccc(-c2cn3nc(-c4cn(C)c5ccccc45)sc3n2)c1 | 103% (inactive)
3 | Cc1cc(=NO)cc(C)n1O | 98.1% (inactive)
4 | O=C(O)c1ccccc1.[Ag] | 90.4% (inactive)
5 | CSc1ccc2c(c1)N(CCC1CCCCN1C)c1ccccc1S2 (centres undefined) | -10.2% (active)
6 | COc1ccc(/C=N\NC(=O)c2cc(-c3ccc(Br)cc3)n(-c3ccc(S(N)(=O)=O)cc3)n2)cc1 | -1.98% (active)
7 | O=C(CCl)Nc1ccc(Cc2ccc(NC(=O)CCl)cc2)cc1 | -36.8% (active)
8 | CC1(C)CC([P+](c2ccccc2)(c2ccccc2)c2ccccc2)=NN1 | -12.9% (active)
9 | CN1CCc2c(sc3nc4n(-c5ccc(Cl)cc5)cnn4c(=O)c23)C1 | 81.7% (inactive)
10 | Cn1nc(N)c2cc([C@@H]3Nc4ccc5[nH]ncc5c4[C@H]4C5CCC(C5)[C@@H]34)ccc21 (some centres undefined) | -2.64% (active)
11 | O=C1NC(=O)/C(=C/c2ccc(OCc3cc4ccccc4nc3Cl)cc2)S1 | 92% (inactive)
12 | CN(C)S(=O)(=O)Oc1ccc(-c2sc3cc(OS(=O)(=O)N(C)C)ccc3c2C(=O)c2ccc(OCCN3CCCCC3)cc2)cc1 | 61.7% (inactive)
13 | O=C(Nc1ccccc1OC(=O)c1ccccc1)c1ccccc1 | 59% (inactive)
14 | Nc1cccc(C(=O)Nc2ccc3c(O)c(N=Nc4ccc(N=Nc5ccc(S(=O)(=O)O)cc5)cc4)c(S(=O)(=O)O)cc3c2)c1 | 113% (inactive)
15 | N#C/C(C(=O)c1ccccc1)=C1/C(=O)Nc2ccc(F)cc21 | 106% (inactive)
16 | CCCCCCCCCCCCCCCCCCOc1ccccc1CC(=O)NCC[N+]1(C)CCCCC1 | 7.37% (active)
17 | CCn1c(-c2nonc2N)nc2c(C#CC(C)(C)O)ncc(OC[C@H]3CCCNC3)c21 | 31.5% (inactive)
18 | CC1(C)CC(=O)C(c2c(-c3ccccc3)[nH]c3[nH]c(=S)[nH]c(=O)c23)=C(O)C1 | 109% (inactive)
19 | CC(=O)Nc1ccc(-n2c(O)c(/C=N/NC(=O)Cc3ccccc3Nc3c(Cl)cccc3Cl)sc2=S)cc1 | 94.2% (inactive)
20 | CCOC(=O)c1cc(C(=O)c2cc(OC)c(OC)c(OC)c2)n2ccc(-c3ccncc3)cc12 | 99.1% (inactive)
21 | COc1ccc(/C=C(\C#N)n2nnc3ccc(Cl)cc32)cc1 | 28.9% (inactive)
22 | CCNc1nnc(COc2ccc(CNC(=O)CCCC/C=C/C(C)C)cc2OC)o1 | 104% (inactive)
23 | CCOC(=O)c1cc(C#N)n2ncc3ccccc3c12 | 87.9% (inactive)
24 | O=C(c1ccc(F)cc1)C1CCN(CCn2c(=O)[nH]c3ccccc3c2=O)CC1 | 104% (inactive)
